Assay results as given in PubChem BioAssay (NCI).
About 83,000 compounds went through this panel and 20% of them were active in at least one assay; those are over-represented in the sample as a whole.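 Step 1: grow cells in 96-well plates. Step 2: add test compound at a single concentration. Step 3: incubate 48 h. Step 4: record percent growth.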 Unmarked numbers belong to inactive results. The source made the active and inactive calls. Rule for the calls: active = growth percent below 10; inactive = the rest.

Assays:
Test in all cases: NCI-60 one-dose screen, 48 h (100 = growth as untreated, 0 = no growth, -100 = all killed)
Conditions in all cases: 10 µM unless noted
HCT-15 colon = test system: HCT-15 colon
HT29 colon = test system: HT29 colon
SNB-75 CNS = test system: SNB-75 CNS
SNB-19 CNS = test system: SNB-19 CNS
U251 CNS = test system: U251 CNS
PC-3 prostate = test system: PC-3 prostate
SK-MEL-5 melanoma = test system: SK-MEL-5 melanoma
UACC-62 melanoma = test system: UACC-62 melanoma
LOX IMVI melanoma = test system: LOX IMVI melanoma
SK-MEL-28 melanoma = test system: SK-MEL-28 melanoma
SK-MEL-2 melanoma = test system: SK-MEL-2 melanoma
EKVX NSCLC = test system: EKVX NSCLC
SN12C renal = test system: SN12C renal
UO-31 renal = test system: UO-31 renal
TK-10 renal = test system: TK-10 renal
CAKI-1 renal = test system: CAKI-1 renal
A498 renal = test system: A498 renal
CCRF-CEM leukemia = test system: CCRF-CEM leukemia
MOLT-4 leukemia = test system: MOLT-4 leukemia
ACHN renal = test system: ACHN renal

SMILES | growth (HCT-15 colon) | growth (HT29 colon) | growth (SNB-75 CNS) | growth (SNB-19 CNS) | growth (U251 CNS) | growth (PC-3 prostate) | growth (SK-MEL-5 melanoma) | growth (UACC-62 melanoma) | growth (LOX IMVI melanoma) | growth (SK-MEL-28 melanoma) | growth (SK-MEL-2 melanoma) | growth (EKVX NSCLC) | growth (SN12C renal) | growth (UO-31 renal) | growth (TK-10 renal) | growth (CAKI-1 renal) | growth (A498 renal) | growth (CCRF-CEM leukemia) | growth (MOLT-4 leukemia) | growth (ACHN renal)
COc1cnc2c(c1)C(=O)c1c-2n(CCCN2CCNCC2)c(=O)c2cc(Cl)ccc12 | -89.4% (active) | -80.4% (active) | 39.7% | 30.4% | -98.4% (active) | -84% (active) | 45.2% | -45% (active) | -84.6% (active) | -88.2% (active) | 43.9% | 29% | 16.5% | -59% (active) | 47.5% | 33.1% | 13.6% | -69.4% (active) | -54.2% (active) | 
FC(F)(F)c1nn[nH]n1 | 105% | 100% | 102% | 116% | 99.5% | 96.9% | 103% | 107% | 87.2% | 113% | 112% | 99.3% | 105% | 99.1% | 111% | 97% | 102% |  | 101% | 109%
O=C(O)c1cc2cc(OCc3ccccc3)ccc2[nH]1 | 92.3% | 114% | 87.8% | 86.4% | 105% | 102% | 84.1% | 79.3% | 96.7% | 48% | 39.9% | 87.3% | 97.1% | 74.4% | 114% | 82.3% | 98% | 98.4% | 99.5% | 
COc1cc(NC(=O)CSc2nc3ccc(Cl)cc3c(=O)n2-c2ccccc2)cc(OC)c1OC | 99.6% | 110% | 71.6% | 99.9% | 92.5% | 80.6% | 83.8% | 75% | 90.8% | 97.2% | 99.8% | 76.4% | 94.3% | 51% | 120% | 83.3% | 46.6% | 70.5% |  | 
COc1ccc(Nc2nc(N)nc3c(=O)[nH]ccc23)cc1 | 109% | 103% | 107% | 101% | 115% | 81.5% | 111% | 111% | 102% | 124% | 111% | 105% | 113% | 64.6% | 173% | 93.3% | 120% | 83.9% | 97.8% | 
COc1cc(C2CC(c3ccc(Cl)cc3)=NN2C(C)=O)ccc1Oc1nc2c(c(=O)n(C)c(=O)n2C)n1C (configuration not stated) | 88.5% | 73.8% | 75% | 59.8% | 80.7% | 75.6% | 55.6% | 75.9% | 64.5% | 86.6% | 105% | 83.6% | 50.3% | 76.3% | 110% | 81.5% | 77.4% | 80.5% | 62.6% | 
CC1=CCC2C1CC=C(C)C(CC[C@H]1[C@@](C)(O)CCC3OC(C)(C)[C@H](OC(=O)c4ccccc4)CC[C@@]31C)C2(C)C (some centres not stated) | 81.9% | 76.6% | 75.9% | 105% | 61.2% | 26.2% | 79.9% | 67.4% | 67% | 109% | 81.3% | 69.6% | 80.6% | 80.8% | 97.5% | 67.7% | 110% | 99.6% |  | 
COc1ccc(-n2c(COc3ccc(F)cc3)n[nH]c2=S)cc1 | 114% | 103% | 97.7% | 106% | 97.4% | 154% | 105% | 98.6% | 104% | 127% | 33.1% | 107% | 84.4% | 107% | 101% | 104% | 108% | 143% | 114% | 
CC1=C(/C=C/C(C)=C/C=C(C(=O)O)\C(C)=C\C(=O)O)C(C)(C)CCC1 | 105% | 96.8% | 87.5% | 97.8% | 94.6% | 91.3% | 111% | 96.9% | 94.9% | 114% | 94.7% | 124% | 92% | 92.7% | 98% | 117% | 91.2% | 93.3% | 86.3% | 
CCNCCCn1c2c(c3ccc(Cl)cc3c1=O)C(=O)c1cc(OC)cnc1-2 | -58.2% (active) | -76.3% (active) | 19.4% | 28.8% | -93.8% (active) | 40% | 18.3% | 14.4% | -71.1% (active) | 70.5% | 77.1% | 53.4% | 27.6% | 10.3% | 39.9% | 39.9% |  | -37.3% (active) | -34% (active) | 8.64% (active)
CCOC(=O)c1cc(N)nc2ccccc12 | 107% | 97.4% | 112% | 106% | 103% | 104% | 106% | 108% | 96.7% | 123% | 99.9% | 108% | 109% | 103% | 106% | 102% | 95% |  | 100% | 105%
O=C(C(=O)N1CCCC1)c1cn(CCCn2cc(C(=O)C(=O)N3CCCC3)c3cc(Br)ccc32)c2ccc(Br)cc12 | 84.6% | 79.3% | 46.3% | 85.5% | 36.6% | 66.5% | 90.8% | 85.1% | 57.9% | 79.8% | 107% | 54% | 83.3% | 72.6% | 92.7% | 46.7% |  | 74% | 73.6% | 55.2%
Cc1c(C(=O)CCl)c(=O)n(-c2ccccc2)n1C | 40% | 36.2% | 76.3% | 94.5% | 65.8% | 55.5% | 87.9% | 74.1% | 62% | 65% | 71.4% | 76.8% | 86% | 64.2% | 40.1% | 29.8% | 77.4% |  | 24.8% | 47%
COc1cc(Cl)cc(-c2nn(C(=O)NCCN3CCOCC3)cc2-c2ccncc2)c1 | 45.7% | 34.1% | 28.9% | 69.2% | 57.7% | 70.6% | 35.5% | 52.4% | 63.2% | 61.4% | 78.3% | 93.4% | 75.3% | 56.9% | 78% | 73.3% | 65.7% |  | 74.2% | 65.6%
O=C(/C=C/c1ccccc1Br)c1cccc(OCCCCOc2cccc(C(=O)/C=C/c3ccccc3Br)c2)c1 | 81.6% | 89.3% | 79.7% | 90.8% | 77% | 92% | 98.7% | 78.8% | 86.4% | 102% | 104% | 102% | 96.6% | 81.3% | 117% | 91.9% | 108% | 88.5% | 91.6% | 
COc1cc2c(=O)n(CCCN(C)C)c3c4cc[nH]c4ncc3c2cc1OC | 54.7% | 16.2% | 47.9% |  | 35.1% | 32.8% | 80.9% | 54.5% | 25.3% | 89.9% | 71.5% | 51.1% | 33.9% | 34.1% | 53.7% | 84.5% | 18.8% | 34.5% | -6.64% (active) | 26.6%
